# Shown are actives, neighbours in structure and some others; about 6.2% of the full set was active somewhere.
# HT1080 IDH1KD tx = qHTS for induction of synthetic lethality in tumor cells producing 2HG: qHTS for the HT-1080-IDH1KD cell line. 360,000 compounds, 2% hits. HT-1080 IDH1 knockdown viability, ATP luminescence, 48 h. Potency, µM (doses to about 46.1 µM), inactives show top-dose activity, negative = toxicity, most hits filed as cytotoxic;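 further: 0% = DMSO wells and -100% = cell-free medium wells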
#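 Using the IDH1-knockdown HT-1080 line run in the same batch and compound series as the NT line, viability after 48 h at 37 °C was determined by CellTiter-Glo luminescence and expressed as % activity.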
# HT1080-NT tox = qHTS for induction of synthetic lethality in tumor cells producing 2HG: qHTS for the HT-1080-NT fibrosarcoma cell line | Potency, µM (highest dose often 46.1 µM), inactives show top-dose activity, negative = less viability, hits mostly cytotoxic | AID 686970, 2013 | 360,000 compounds, 1.6% hits | HT-1080-NT fibrosarcoma viability, CellTiter-Glo ATP luminescence, 48 h;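 further: NT is the 2HG producing partner of a matched IDH1 knockdown line; 0% = DMSO-treated cells and -100% = media-only wells without cells; nearly all actives have a fitted effect of over 55% in size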
#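 Viability of the 2HG-overproducing fibrosarcoma line after 48 hours of compound exposure at 37 degrees C was determined by luminescence with CellTiter-Glo, and concentration-effect curves were then fitted and categorized.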
# S2 tox = Viability Counterscreen for Primary qHTS for Inhibitors of ATXN expression. S2 cells (HEK-293 line with an ATXN2-luciferase reporter) viability, CellTiter-Fluor protease fluorescence, 24 h. AID 651635, 2014. Potency, µM (titrated, usually from 56.7 µM), hits mostly cytotoxic. 400,000 compounds, 0.49% hits; further: nearly all actives have a fitted effect of over 40% in size
# KB-3-1 cytotox = qHTS assay for MDR1-selective chemotherapeutics: Primary screen using the parental adenocarcinoma cell KB-3-1; KB-3-1 viability, CellTiter-Glo ATP luminescence, 72 h; Potency, µM (series often up to 46.1 µM), hits mostly cytotoxic; 400,000 compounds, 1.4% hits; further: on the % scale 0 is the no-effect control and ±100 the full control effect; nearly all actives have a fitted effect of over 60% in size
#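 Using CellTiter-Glo luminescence, growth of non-resistant KB-3-1 adenocarcinoma cells is assessed 72 h after pin-tool compound addition at 37 °C. Normalized responses across the concentration series yield fitted curves.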
# ATXN2 expr inh = Primary qHTS for Inhibitors of ATXN expression; Potency, µM (titrated, usually from 57 µM), for inactives: top-dose activity change, negative = inhibition, hits mostly inhibitors; 360,000 compounds, 0.72% hits; HEK-293 ATXN2-luciferase reporter, luminescence, 24 h; further: on the % scale 0 is the no-effect control and ±100 the full control effect; nearly all actives have a fitted effect of over 55% in size
#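 qHTS (up to 57 uM final) was run with 24 h compound exposure of reporter cells at 37 °C. Each well was multiplexed: SteadyGlo luminescence measured ATXN2-luciferase expression after a fluorogenic Gly-Phe-AFC viability readout (25 uM final).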
# KB-V1 cytotox = qHTS assay for MDR1-selective chemotherapeutics: Primary screen using the drug-selected MDR subline cells KB-V1 | 400,000 compounds, 3.4% hits | AID 1347076, 2019 | KB-V1 MDR cells viability, CellTiter-Glo, 72 h | Potency, µM (highest dose often 46.1 µM), usual class: cytotoxic; further: on the % scale 0 is the no-effect control and ±100 the full control effect; nearly all actives have a fitted effect of over 60% in size
#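 Luminescent ATP read-out (CellTiter-Glo, 10 min) measures survival of drug-selected KB-V1 MDR cells after 72 h, 37 degrees C compound exposure. Medium: phenol-red-free DMEM, 10% FBS. Values from fitted concentration-response curves.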
# Starred values were filed as active, the others as inactive; i = inactive; ? = inconclusive; . = not tested or not shown; [ ] = dose if it differs, or a comment. The call rests on the fitted dose curve; in most records, active means well fitted curve in the direction sought with a large enough effect; inconclusive means small, poorly fitted or top-dose-only effect, or another doubt; inactive means no such curve, though single readings can be large; an effect the other way counts as inactive or inconclusive. Potency means the concentration at half of the fitted maximal effect.
SMILES,HT1080 IDH1KD tx,HT1080-NT tox,S2 tox,KB-3-1 cytotox,ATXN2 expr inh,KB-V1 cytotox
CCN1CCc2c(sc(NC(=O)c3ccc(S(=O)(=O)N(CC)c4ccccc4)cc3)c2C(N)=O)C1,5.8µM*,18µM*,i,?,-20%,?
CC(C)(C)c1cc(NC(=O)c2ccc(OC3CCCC3)cc2)no1,?,-24%,i,?,6%,16µM*
COc1ccc(CNC(=O)CSc2ncc(S(=O)(=O)c3ccc(C)c(Cl)c3)c(=O)[nH]2)cc1,.,.,i,i,9%,i
CC(=O)Oc1ccc(-c2nc(-c3ccccc3)no2)cc1,.,.,.,?,.,i
COC(=O)C1CCCCN1Cc1ccc2c(c1)CN(Cc1cnn(-c3ccccc3)c1)CCO2 (centres undefined),.,.,i,.,.,.
COc1ccc(C2c3cccn3CCN2S(=O)(=O)c2ccccc2[N+](=O)[O-])cc1OC (centres undefined),.,.,?,?,-11%,i
N#Cc1ccccc1NC(=O)CSc1nnc(-c2ccccc2)n1-c1ccccc1,-9%,-2%,i,?,1%,15µM*
O=C(CSc1nc2ccc([N+](=O)[O-])cc2[nH]1)NC1CCCCCC1,?,?,?,?,-37%,13µM*
CN(C)C(=O)COC(=O)c1cccnc1Nc1ccccc1F,11%,9%,i,i,20%,16µM*
CN(C)c1ccc(/C=C/c2ccnc3c(O)ccc(O)c23)cc1,.,.,.,i,.,i
COc1ccccc1C(=O)Nc1nnc(SCc2cc(=O)c3ccccc3[nH]2)s1,.,.,?,i,-13%,i
COC(=O)C1CCCCN1Cc1ccc2c(c1)CN(Cc1cn[nH]c1-c1ccc(F)cc1)CCO2 (centres undefined),.,.,i,.,.,.
COc1ccc(-c2coc3c(C(=O)NCCc4ccccc4)cccc23)c(C)c1,?,?,?,i,?,?
Cc1cc(-c2nn(-c3ccccc3)cc2/C=C2\SC(N)=NC2=O)ccc1OC(C)C,2%,7%,?,?,-23%,16µM*
O=C(Oc1c(CN2CCOCC2)cc(Cl)c2cccnc12)c1ccccc1,10µM*,?,11µM*,?,8.9µM*,?
CC(C)c1ccc(OCC(O)CNC(C)c2ccccc2)cc1 (centres undefined),18µM*,23µM*,i,?,-10%,i
Nc1ccc(C(=O)c2cc3c(ccc4ccccc43)[nH]2)cc1,.,.,.,.,-12%,.
COc1cc(CN(C)c2ncnc3sccc23)ccc1OC(F)F,-25%,-22%,i,?,-5%,8.2µM*
CSCCC(c1nc2ccccc2[nH]1)n1c(-c2cc(C(F)(F)F)cc(C(F)(F)F)c2)nc2ccccc21 (centres undefined),21µM*,33µM*,.,i,.,?
COCc1cc(=O)[nH]c(Nc2nc3ccc(C)cc3o2)n1,?,4%,?,21µM*,?,?
Cc1cccc(C(=O)NCC(=O)N2CCN(c3ccccn3)CC2)c1,0%,-1%,i,i,10%,21µM*
Cc1cc(C)cc(C(=O)NCCn2cc(C(=O)N3CCSCC3)nn2)c1,.,.,i,.,.,.
Cc1noc(C)c1C(=O)N1CCN(c2ccccc2O)CC1,14%,6%,?,i,-15%,i
CSc1ccc(CCNC(=O)Cn2c(C)c3cnn(-c4ccccc4)c(=O)c3c2C)cc1,.,.,i,i,2%,i
CC(C)(C)c1ccc(S(=O)(=O)Nc2cccc(C3OCCCO3)c2)cc1,-8%,-2%,i,i,-5%,15µM*
SMILES,HT1080 IDH1KD tx,HT1080-NT tox,S2 tox,KB-3-1 cytotox,ATXN2 expr inh,KB-V1 cytotox
CCOCCCNC(=O)/C(C#N)=C/c1ccc(-c2ccc(S(=O)(=O)N3CCOCC3)cc2)o1,-1%,-13%,i,i,-10%,16µM*
COc1ccccc1CCC(=O)Nc1ncc(C)s1,-2%,-15%,i,?,36%,23µM*
Cc1ccc(C2c3[nH]c4ccccc4c3C[C@H]3C(=O)N(c4ccccc4C(=O)NCCCN4CCOCC4)C(=O)N23)cc1 (some centres undefined),29µM*,?,?,i,?,i
COc1cccc(CNC(=O)c2cnc3c(-c4ccc(F)cc4)c(C)nn3c2C)c1,.,.,.,i,.,i
COc1cc(CCC(=O)NCc2ccc3c(c2)CCN3C(=O)c2cccc(C)c2)cc(OC)c1OC,.,.,.,i,.,i
CC1(O)CC(c2ccc(Cl)cc2)=NN1C(=O)c1ccc([N+](=O)[O-])cc1 (centres undefined),16µM*,10µM*,i,?,?,?
CCc1cc2cc(C)cc(C)c2nc1SCC(=O)N1CCN(C(=O)c2ccco2)CC1,-1%[9.24 µM],0%,?,?,-17%,23µM*
CCn1ccc2cc(S(=O)(=O)N3CCCN(C(=O)Nc4cc(Cl)ccc4C)CC3)ccc21,.,.,i,i,0%,?
O=C(N=Nc1c(O)[nH]c2ccc(Br)cc12)c1ccccc1-n1cccc1,2.2µM*,2.8µM*,.,5.2µM*,?,3.3µM*
CCN(CC)c1ccc(C(=C2C=CC(=[N+](CC)CC)C=C2)c2ccccc2)cc1,1µM*,2.6µM*,0.89µM*,0.026µM*,0.35µM*,?
CC1CCCCN1S(=O)(=O)c1ccc(C(=O)N(CCCN(C)C)c2nc3ccc(Br)cc3s2)cc1 (centres undefined),?,18µM*,.,?,?,23µM*
CCN1CCOC(=O)C1CC(=O)Nc1cc(C)ccc1OC (centres undefined),.,.,i,i,33%,?
CCCCCCCCCCCCCCCCCCNC(=O)OC1CCN(C(=O)OC[C@H](COC(=O)N(Cc2cccc[n+]2CC)C(=O)c2ccccc2OC)OC)CC1,.,.,35µM*,.,35µM*,.
CCc1ccc(NS(=O)(=O)c2[nH]ncc2C(=O)OC)cc1,.,.,i,i,12%,?

# High-throughput results from PubChem BioAssay.
